Out of some 69,000 compounds screened, about 1,000 (1.4%) showed an effect of 50% or more. The entries come from a sample that favours strong results as a whole.
Test system: Leishmania donovani
Assay: Leishmania intramacrophage assay
Assay type: functional, organism-based
Set-up: scale not given: in the data most compounds retested in dose-response had high values

| SMILES | Percent Effect (30.3 µM, […]) [%] | Percent Effect (30 µM, 30.03 µM) [%] |
| --- | --- | --- |
| Cc1cccc(OCC2CCCN(C(=O)CN(C)C3CCNCC3)C2)c1 (stereo not drawn) | 48.81 | – |
| c1ccc(CN2CCC(CNc3ncnc4c3CCNCC4)CC2)cc1 | -23.91 | – |
| Cc1nn(C)c(C)c1-c1cnc(C2CCCN(S(C)(=O)=O)C2)cn1 (stereo not drawn) | 19.29 | – |
| COCC1c2c(cnn2C)CCN1C(=O)c1cc(C)on1.O=C(O)C(F)(F)F (stereo not drawn) | 13.09 | – |
| COCCNc1nc(C2CCCC2)nc2c1CCNCC2 | – | 63.78 |
| O=C(O)C(F)(F)F.O=C([C@H]1COC[C@H]2CN(CC3CCCC3)C[C@H]21)N1CCOCC1 | 14.74 | – |
| Cc1noc([C@@]23CCO[C@@H]2CCN(S(=O)(=O)c2cccnc2)C3)n1 | 57.7 | – |
| CC(C)CN(Cc1ccsc1)C(=O)CCCn1cncn1 | 40.23 | – |
| CCCc1ccc(C(C)Nc2ncnc3c2CCNC3)cc1 (stereo not drawn) | 81.31 | – |
| CCNC(=O)[C@@H]1C[C@@H](N)CN1Cc1ccc(Sc2ccc(C)cc2)o1 | 97.85 | – |
| CCc1nc(N)sc1C(=O)N1CCCC(COc2cccc(C)c2)C1 (stereo not drawn) | -12.25 | – |
| Cc1cc(C)n(CC(C)Nc2ncnc3c2CCNC3)n1 (stereo not drawn) | -4.806 | – |
| CC(=O)N[C@H]1CCN(c2nc(C)nc3c2c(C)nn3C)C1 | 15.16 | – |
| CO[C@H]1CCN(C(=O)c2cc(C)on2)C[C@@H]1Cc1ccccc1 | -10.42 | – |
| NC(=O)C1CCCN(S(=O)(=O)c2cnn(-c3ccccc3)c2)C1 (stereo not drawn) | 13.13 | – |
| Cc1cc2nc(C(C)C)cc(N3CCC(Oc4ncccn4)CC3)n2n1 | 83.06 | – |
| COc1ccnc(N2CCN(C(=O)c3csc(C4CC4)n3)CC2)n1 | – | 15.31 |
| CCCOc1ccc(Cl)cc1CNc1ncnc2oc(C)nc12 | 22.92 | – |
| C/N=C1\c2cc3cc(OC)ccc3n2CCN1C.Cl | 10.14 | – |
| Cc1ccc(Br)cc1NC(=O)NC1CCC2(C1)OCCO2 (stereo not drawn) | 23.67 | – |

| SMILES | Percent Effect (30.3 µM, […]) [%] | Percent Effect (30 µM, 30.03 µM) [%] |
| --- | --- | --- |
| CC(=O)N1CCC2(CC1)CN(C(=O)[C@@H]1CSCN1)c1ccc(Cl)cc12.O=C(O)C(F)(F)F | 42.29 | – |
| CNC(=O)N1CC[C@@H]2CN(Cc3cccc(Cl)c3)S(=O)(=O)[C@@H]2CC1 | 7.409 | – |
| CN1CCN([C@@H]2CN(C(=O)CCOc3ccccc3)C[C@H]2O)CC1 | 23.88 | – |
| O=C(O)C(F)(F)F.O=S(=O)(NC1CCC12CCN(CC1CCOCC1)CC2)c1ccccc1 (stereo not drawn) | 17.74 | – |
| CNS(=O)(=O)c1ccc(CNC(=O)N(C)CC(O)COC)cc1 (stereo not drawn) | 11.97 | – |
| CCOCC(O)CN1CCN(C(=O)C2CCC2)CC1 (stereo not drawn) | 23.63 | – |
| Cc1ccc(C)c(CSc2nnc(C(N)C(C)C)o2)c1.Cl (stereo not drawn) | -13.85 | – |
| O=S(=O)(c1ccccc1)N1CCC2(CCCN2Cc2ccc(Cl)cc2)C1 (stereo not drawn) | 36.08 | – |
| Cc1ccccc1C(CNc1ncnc2c1CCNC2)N(C)C (stereo not drawn) | -14.27 | – |
| COc1cc2nc(NCc3scnc3C)nc(N)c2cc1OC | 62.63 | – |
| Cc1cc(N2CCC(NCCOc3ccccc3)CC2)nc(C)n1 | 53.39 | – |
| Cl.c1cc(NCc2ccncc2)nc(C2CCCNC2)c1 (stereo not drawn) | 20.7 | – |
| NCCc1nc(N(Cc2nccs2)C2CC2)c2ccccc2n1 | -16.71 | – |
| O=C(O)c1cnc(OCC2CC2)c(Br)c1 | 4.629 | – |
| Cc1cc2nc(C(C)C)cc(N3CCC(O)CC3)n2n1 | 27.64 | – |
| CC(NCc1ccc(OCC(N)=O)cc1)c1ccc(Cl)c(Cl)c1.Cl (stereo not drawn) | 12.13 | – |
| O=C(NCC(=O)N1CCCCC1)c1ccoc1 | – | -16.27 |
| Cc1cc(Nc2cnccn2)nc(C2CCCN(CCO)C2)n1 (stereo not drawn) | 56.31 | – |
| O=C(c1cocn1)N1CCC2(CC1)CC(OCC1CC1)CO2 (stereo not drawn) | 52.58 | – |
| CCOCCC(=O)N(C)CC1Cc2ccccc2CN1C (stereo not drawn) | 29.01 | – |

| SMILES | Percent Effect (30.3 µM, […]) [%] | Percent Effect (30 µM, 30.03 µM) [%] |
| --- | --- | --- |
| Cc1nn(CCC#N)c(C)c1[C@@H]1C=C[C@@H](NCc2ccc(F)cc2)C1 | 101.5 | – |
| CC(C)[C@H]1CN(CCCO)C[C@@H]1NC(=O)CCC(F)(F)F | -10.59 | – |
| CN(CCC#N)C(=O)CN1CCCN(Cc2noc(C3CC3)n2)CC1 | 25.2 | – |
| CCc1cc(NCCCc2nc(C)no2)nc(-c2ccncc2)n1 | -6.6 | – |
| Cc1c(CNCc2nn(-c3ccccc3)c3c2CCC3)cc(C#N)n1C | 49.86 | – |
| O=C(O)C(F)(F)F.O=C(O)C(F)(F)F.c1ccc(O[C@H]2CO[C@@]3(CCN(Cc4ccc5c(c4)OCO5)C3)C2)nc1 | 57 | – |
| COc1ccc2c(c1)OCC(CNc1cc(N)nc(SC)n1)C2 (stereo not drawn) | 52.24 | – |
| CC(Nc1ncnc2c1CCNC2)c1ccc2c(c1)CCCC2 (stereo not drawn) | 82.26 | – |
| O=C(NCC1CC1)Nc1cccc(N2CCN(CC3CC3)CC2)c1 | – | -6.352 |
| Cc1noc2ncc(S(=O)(=O)Nc3cc(CC(C)(C)C)[nH]n3)cc12 | 32.33 | – |
| O=C(O)C(F)(F)F.c1ncn(Cc2cnc3n2CCN(Cc2ccsc2)CC3)n1 | – | -12.88 |
| CC1CCc2n[nH]c(C(=O)NCCCc3ccccn3)c2C1 (stereo not drawn) | -2.29 | – |
| Cc1csc(N2CCN(Cc3cscn3)CC2C)n1 (stereo not drawn) | -18.36 | – |
| CC(=O)c1ccc(N2CCCC(CO)(Cc3ccccc3C)C2)nc1 (stereo not drawn) | 44.66 | – |
| Cc1ccc(SCCCNC(=O)c2cn([C@H]3CC[C@@H](N)CC3)nn2)cc1 | 94.34 | – |
| CN(CC(=O)Nc1ccccc1C(=O)NC1CC1)Cc1ccccc1Cl | 31.64 | – |
| Cn1cc(C2CC(=O)NC23CCN(C(=O)c2cccnc2)CC3)cn1.O=C(O)C(F)(F)F (stereo not drawn) | 56.16 | – |
| COc1cc(CN[C@@H]2COC[C@H]2Cc2cc(C)no2)cc(OC)c1.O=C(O)CC(O)(CC(=O)O)C(=O)O | 4.158 | – |
